From PubChem BioAssay AID651711 (Broad Institute, 2012) come the findings set out here.

Each structure is given as a SMILES string. The whole screen tested about 350,000 compounds, of which about 180 (0.051%) were called active. What follows is part of a selection rich in actives, with near analogues and random picks from the rest. Values without a mark were called inactive.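 Rule for the calls: active = mean replicate inhibition above about 25%, with every replicate also reaching it (limit read from the data, passing the limit was not always enough); inconclusive = only one of those two criteria met; inactive = neither criterion met.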

Sequence of Protein disulfide-isomerase A6 (Homo sapiens) (Q15084 whole entry, looked up): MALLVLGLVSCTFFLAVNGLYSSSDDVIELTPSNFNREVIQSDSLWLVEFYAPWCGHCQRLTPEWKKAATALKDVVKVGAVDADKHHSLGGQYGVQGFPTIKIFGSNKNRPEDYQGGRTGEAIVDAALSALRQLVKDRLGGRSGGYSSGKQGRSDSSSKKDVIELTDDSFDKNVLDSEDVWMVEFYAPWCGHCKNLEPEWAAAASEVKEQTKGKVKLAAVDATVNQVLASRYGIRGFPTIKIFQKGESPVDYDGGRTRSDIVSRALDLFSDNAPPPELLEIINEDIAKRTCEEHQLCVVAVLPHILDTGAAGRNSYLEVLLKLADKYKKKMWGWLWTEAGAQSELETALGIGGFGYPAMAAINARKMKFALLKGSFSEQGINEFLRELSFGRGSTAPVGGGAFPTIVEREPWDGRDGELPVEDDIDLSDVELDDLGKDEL

The assay concerns the target Protein disulfide-isomerase A6 (Homo sapiens) (UniProt Q15084). Put plainly: ERp5 (PDIA6) reductase activity blockers – biochemical, turbidity, absorbance 650 nm, single point, primary screen (AID 651711). To be noted: ERp5 insulin aggregation, 90 min, at 9.99 µM, stronger effect = higher value.
Take `CO[C@H](CN(C)C(=O)c1ccc2c(c1)OCO2)[C@H](C)CN([C@@H](C)CO)S(=O)(=O)c1ccc(Cl)cc1`: the inhibition was 3%.

For the molecule `C[C@H](CO)N1C[C@H](C)[C@H](CN(C)C)Oc2cc(C#Cc3ccccc3F)ccc2S1(=O)=O`, the inhibition was 11.3%.

As for `C[C@@H]1CN([C@@H](C)CO)C(=O)c2cc(NC(=O)Nc3ccccc3)ccc2O[C@H]1CN(C)C(=O)Nc1ccc(F)cc1`, the inhibition is 4.96%.

As to `COc1ccc(CN2C[C@@H](C)[C@H](OC)CN(C)C(=O)c3cc(NC(C)=O)ccc3OC[C@@H]2C)cc1`, the inhibition is 4.2%.

As to `CCS(=O)(=O)N1[C@H](CO)[C@@H](c2ccc(C#CC(C)C)cc2)[C@@H]1C#N`, the inhibition was 0.717%.

Consider `C/C=C/c1ccc2c(c1)O[C@H](CN(C)C(=O)Cc1ccccn1)[C@H](C)CN([C@H](C)CO)S2(=O)=O`, for which the inhibition was -3.16%.

For the molecule `O=C(c1cnccn1)N1CC2(C1)[C@H](c1ccccc1)[C@H](CO)N2C(=O)c1ccccc1`, the inhibition is 4.61%.

`C[C@H](NC(=O)[C@H]1N[C@H]2c3ccc(-c4ccc(C(=O)N(C)C)cc4)c(=O)n3C[C@H]2[C@@H]1CO)c1ccccc1`: the inhibition was -1.53%.

Consider `O=C(C[C@@H]1C[C@@H]2c3cc(NC(=O)c4ccc5c(c4)OCO5)ccc3O[C@@H]2[C@H](CO)O1)NCC1CC1`, for which the inhibition was -3.55%.

On to `CC=Cc1ccc2n(c1=O)C[C@H]1[C@H](CO)[C@@H](C(=O)NCC3CC3)N(Cc3nccs3)[C@@H]21` (mixture of isomers), for which the inhibition was -2.63%.

As to `CCCNC(=O)C[C@H]1C[C@H]2c3cc(NC(=O)COC)ccc3O[C@H]2[C@H](CO)O1`, the inhibition was 2.76%.

As to `O=C(N[C@@H]1CC[C@@H](CC(=O)N2CCc3ccccc3C2)O[C@H]1CO)C1CCC1`, the inhibition was -0.402%.

With `O=C(Nc1ccccc1)N1CC(=O)N2[C@@H](CO)[C@H](c3ccc(C#CC4CCCC4)cc3)[C@@H]2C1`, the inhibition was 1.6%.

As for `CCN1C(=O)N[C@@H]2C[C@H](C(=O)N3CCCC3)[C@H](C)[C@H](c3ccccc3)C[C@@H]21`, the inhibition was 0.542%.

Consider `COc1ccc2c3c(n(C)c2c1)[C@@H](CO)N(CC1CC1)CC31CN(C(=O)c2cccc(F)c2)C1`, for which the inhibition is -2.91%.

Take `C[C@@H]1CN([C@H](C)CO)C(=O)Cc2cc(NC(=O)Nc3cccc4ccccc34)ccc2O[C@H]1CN(C)C(=O)Nc1ccc2c(c1)OCO2`: the inhibition was -12.4%.

As to `CCC(=O)Nc1ccc2c(c1)OC[C@H](C)N(C(=O)c1ccccc1F)C[C@@H](C)[C@H](OC)CN(C)C2=O`, the inhibition is 12.1%.

Regarding `CCC(=O)N(C)C[C@@H]1Oc2cc(C#C[C@H](C)O)ccc2S(=O)(=O)N([C@@H](C)CO)C[C@H]1C`, the inhibition was -0.347%.

With `CCCN1C[C@H](C)[C@@H](OC)CN(C)C(=O)c2cc(NS(=O)(=O)CC)ccc2OC[C@H]1C`, the inhibition is -4.64%.

Regarding `C[C@@H]1CN([C@H](C)CO)C(=O)Cc2cc(NC(=O)Cc3cn(C)c4ccccc34)ccc2O[C@@H]1CN(C)Cc1ccc(C(F)(F)F)cc1`, the inhibition is -1.92%.

On to `CO[C@@H]1CN(C)C(=O)c2cc(NS(=O)(=O)CC(F)(F)F)ccc2OC[C@H](C)N(C)C[C@H]1C`, for which the inhibition is 1.29%.

Turning to `CCCNC(=O)N(C)C[C@H]1Oc2cc(-c3ccncc3)ccc2S(=O)(=O)N([C@H](C)CO)C[C@@H]1C`, the inhibition is 1.24%.

Regarding `COc1ccccc1NC(=O)Nc1ccc2c(c1)OC[C@H](C)NC[C@H](C)[C@@H](OC)CN(C)C2=O`, the inhibition was 7.16%.

As to `Cc1[nH]c2ccccc2c1CC(=O)Nc1ccc(Nc2cccnc2)c(-c2cccc(Cl)c2)c1`, the inhibition is -5.11%.

Consider `COc1ccc2c3c([nH]c2c1)[C@H](CO)N(Cc1ccccc1Cl)CC31CN(C(=O)C2CC2)C1`, for which the inhibition is 32% (active).

Turning to `COc1ccc(Br)cc1/C=N/Nc1ccc(S(=O)(=O)Nc2ccccc2C(=O)O)cc1[N+](=O)[O-]`, the inhibition is -6.38%.

In the case of `C[C@@H]1CN([C@H](C)CO)C(=O)c2cc(NC(=O)c3ccncc3)ccc2O[C@@H](C)CCCCO[C@@H]1CN(C)CC1CC1`, the inhibition is 3.17%.

On to `C[C@@H]1CN([C@@H](C)CO)C(=O)c2cc(NC(=O)CCCN(C)C)ccc2O[C@@H](C)CCCCO[C@@H]1CN(C)S(=O)(=O)c1ccc(Cl)cc1`, for which the inhibition was 0.282%.

With `CN(C)CC(=O)N1[C@@H](CO)[C@H](c2ccccc2)C12CN(C(=O)c1cccc(F)c1)C2`, the inhibition was 2.27%.

For the molecule `C[C@@H]1CN([C@H](C)CO)C(=O)c2cc(C#CCC3CCCC3)cnc2O[C@H]1CN(C)C(=O)c1cnccn1`, the inhibition is -0.111%.

Take `O=S(=O)(c1ccccc1)N1CC[C@@H]2[C@@H](CO)Nc3ccc(C#Cc4cccc(F)c4)cc3[C@@H]21`: the inhibition was -0.006%.

Take `O=C(N[C@@H]1C=C[C@@H](CC(=O)N2CCOCC2)O[C@H]1CO)c1ccccn1`: the inhibition was 2.34%.

Take `C[C@H]1CN([C@@H](C)CO)C(=O)Cc2cc(NC(=O)Nc3ccc(C(F)(F)F)cc3)ccc2O[C@@H]1CN(C)S(=O)(=O)c1ccc(Cl)cc1`: the inhibition was 0.316%.

In the case of `COc1ccc(S(=O)(=O)Nc2ccc3c(c2)CC(=O)N([C@H](C)CO)C[C@@H](C)[C@@H](CN(C)C(=O)Nc2cccc4ccccc24)O3)cc1`, the inhibition is 11.8%.

Regarding `O=C(C[C@@H]1CC[C@@H]2[C@H](COC[C@H](O)CN2C(=O)Cc2ccccc2)O1)NC1CCC1`, the inhibition is 9.77%.

`O=C1[C@@H](c2ccccc2)[C@@H](c2ccccc2)N1c1ccccc1`: the inhibition was 3.47%.

As to `Cc1ccccc1S(=O)(=O)N[C@@H]1CC[C@H](CCn2cc(-c3ccc(F)cc3)nn2)O[C@@H]1CO`, the inhibition was 0.302%.

With `CO[C@H]1CN(C)C(=O)c2ccc(NC(=O)CC(F)(F)F)cc2OC[C@H](C)N(C(=O)C2CC2)C[C@H]1C`, the inhibition is 3.96%.

Take `CCNC(=O)[C@H]1[C@H](CO)[C@H]2Cn3c(ccc(/C=C/c4ccccc4)c3=O)[C@@H]1N2C(=O)C1CCC1`: the inhibition is -5.59%.

On to `O=C(C[C@H]1C=C[C@H](NC(=O)Nc2ccc(C(F)(F)F)cc2)[C@@H](CO)O1)NCCN1CCCC1`, for which the inhibition was 18.1%.

For `Cc1ccc(S(=O)(=O)N(C)C[C@@H]2Oc3ccc(N(C)C)cc3C(=O)N([C@@H](C)CO)C[C@H]2C)cc1`, the inhibition is -2.31%.

For the molecule `O=C(C[C@H]1CC[C@H]2[C@@H](COC[C@@H](O)CN2CC2CCCC2)O1)NCC1CC1`, the inhibition was 5.23%.

As to `COc1ccc(NC(=O)N(C)C[C@@H]2Oc3ccc(NS(=O)(=O)c4ccc(OC)cc4)cc3CC(=O)N([C@H](C)CO)C[C@H]2C)cc1`, the inhibition was 8.49%.

Take `Cc1noc(C)c1S(=O)(=O)N(C)C[C@H]1Oc2ccc(NC(=O)Nc3cccc4ccccc34)cc2CC(=O)N([C@@H](C)CO)C[C@H]1C`: the inhibition was -5.17%.

Regarding `C[C@H]1CN([C@@H](C)CO)C(=O)c2cccc(NC(=O)c3cnccn3)c2O[C@H]1CN(C)C(=O)Nc1ccccc1`, the inhibition is 2.81%.

For `COc1ccccc1C#Cc1cnc2c(c1)C(=O)N([C@H](C)CO)C[C@H](C)[C@H](CN(C)S(=O)(=O)c1cn(C)cn1)O2`, the inhibition was -2.62%.

As for `C[C@@H]1CCCCO[C@H](CN(C)S(=O)(=O)c2ccc(Cl)cc2)[C@@H](C)CN([C@H](C)CO)C(=O)c2cc(NC(=O)Nc3ccc4c(c3)OCO4)ccc2O1`, the inhibition is 0.772%.

With `Cc1noc(C)c1S(=O)(=O)N(C)C[C@H]1Oc2ccc(NS(=O)(=O)c3cccs3)cc2C(=O)N([C@H](C)CO)C[C@H]1C`, the inhibition is -0.984%.

Consider `Cc1ccc(-c2ccccc2[C@H]2[C@@H](C#N)N(c3ncc(-c4ccccc4)s3)[C@@H]2CO)cc1`, for which the inhibition is -0.798%.

Consider `CNC(=O)C[C@@H]1CC[C@@H]2[C@@H](COc3ccc(NC(=O)Nc4ccccc4OC)cc3C(=O)N2C)O1`, for which the inhibition was 5.92%.

As for `CC(C)NC(=O)N(C)C[C@H]1OCCCC[C@@H](C)Oc2ccc(NS(C)(=O)=O)cc2C(=O)N([C@H](C)CO)C[C@H]1C`, the inhibition is -1.99%.

`Cc1noc(C)c1S(=O)(=O)Nc1ccc2c(c1)C(=O)N([C@H](C)CO)C[C@H](C)[C@H](CN(C)S(C)(=O)=O)OCCCC[C@H](C)O2`: the inhibition is -0.161%.

For `O=C(C[C@@H]1CC[C@H](NC(=O)NC2CCCCC2)[C@H](CO)O1)NCc1ccc(F)cc1`, the inhibition was -0.201%.

`CCC(=O)N(C)C[C@H]1[C@H](c2ccc(-c3ccccc3F)cc2)[C@@H](CO)N1C(C)=O`: the inhibition was -0.23%.

Consider `C[C@@H]1CCCCO[C@@H](CN(C)Cc2ccccc2)[C@H](C)CN([C@H](C)CO)C(=O)c2cc(NC(=O)Nc3cccc4ccccc34)ccc2O1`, for which the inhibition was 0.587%.

For `C[C@H]1CN([C@@H](C)CO)C(=O)c2cc(Br)cnc2O[C@@H]1CN(C)C(=O)c1ccccc1`, the inhibition was -13%.

In the case of `O=C(CCN1CCCCC1)NCC[C@H]1CC[C@@H](NC(=O)C2CCOCC2)[C@H](CO)O1`, the inhibition was -1.07%.

For the molecule `CC(=O)c1c(C)[nH]c(C(=O)COC(=O)c2cccs2)c1C`, the inhibition was 14.1%.

With `C[C@H](CO)N1C[C@H](C)[C@H](CN(C)S(=O)(=O)c2cccc(F)c2)OCc2cnnn2CCCC1=O`, the inhibition is -5.61%.

Consider `CC(=O)Nc1ccc2c(c1)C(=O)N(C)[C@H]1CC[C@@H](CC(=O)NCC3CC3)O[C@H]1CO2`, for which the inhibition is 39.3% (active).

With `C[C@@H]1CN([C@@H](C)CO)C(=O)Cc2cc(NC(=O)Cc3cn(C)c4ccccc34)ccc2O[C@H]1CN(C)C(=O)NC1CCCCC1`, the inhibition is 5.6%.
